D3 antag = D3 dopamine receptor (human) antagonism; D3R cells, DiscoveRx beta-arrestin luminescence, antagonist mode; active compounds read low; max response, negative = inhibition, %; 360,000 tested, 2.5% active; in the data active = max response below about -50%; inconclusive = no clear call, values can overlap the other calls; also: % is scaled to controls: 0 for no effect and ±100 for the full control effect
Target sequence (P35462 whole entry, looked up): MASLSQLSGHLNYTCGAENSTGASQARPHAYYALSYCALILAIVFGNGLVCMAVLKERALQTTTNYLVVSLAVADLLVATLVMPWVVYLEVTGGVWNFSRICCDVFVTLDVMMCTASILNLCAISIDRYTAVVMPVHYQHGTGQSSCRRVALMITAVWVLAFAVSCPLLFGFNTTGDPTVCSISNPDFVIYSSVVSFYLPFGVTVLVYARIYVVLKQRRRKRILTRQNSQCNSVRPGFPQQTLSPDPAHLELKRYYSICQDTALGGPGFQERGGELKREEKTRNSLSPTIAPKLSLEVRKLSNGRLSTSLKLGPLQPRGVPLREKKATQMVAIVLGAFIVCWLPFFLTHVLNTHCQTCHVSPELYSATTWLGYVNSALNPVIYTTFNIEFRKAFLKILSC
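Cells plated overnight at 1500 cells/well, then exposed to library compounds with dopamine controls for 90 minutes at 37 degrees C. DiscoveRx reagent added for 30–60 minutes at room temperature; luminescence read, quantitative HTS format.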
ClpP mod = qHTS Assay for Activators of ClpP | ATP-dependent Clp protease proteolytic subunit (Bacillus subtilis (strain 168)), P80244 | 340,000 tested, 1.9% active | purified B. subtilis ClpP, FRET peptide cleavage, 20 min | AID 651965, 2013 | Potency, µM (doses to about 57.5 µM), without a hit: at the top dose activity change, negative = active; active = well fitted falling curve with a large enough effect; inconclusive = small, poorly fitted or top-dose-only effect; inactive = no such curve, though single readings can be large or run the other way; also: potency is read from the fitted curve at half-maximal effect; the source files actives as falling curves though it sought activators and does not explain the sign; nearly all actives have a fitted effect of over 65% in size
Target sequence (P80244 whole entry, looked up): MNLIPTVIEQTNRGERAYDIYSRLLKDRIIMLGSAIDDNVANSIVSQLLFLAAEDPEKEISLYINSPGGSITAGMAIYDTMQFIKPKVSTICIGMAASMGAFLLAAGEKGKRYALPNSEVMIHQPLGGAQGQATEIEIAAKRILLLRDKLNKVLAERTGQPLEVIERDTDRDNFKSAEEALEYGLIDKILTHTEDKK
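ClpP 10 microg/mL final, pH 8 Tris/KCl buffer with BSA, glycerol, Tween-20; compound pinned in; FRET-FV substrate; RT 20 min; Ex320/Em430; ΔFRET vs ADEP 5.8 microM, DMSO, no enzyme.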
TDP1 cell noCPT = qHTS for Inhibitors of human tyrosyl-DNA phosphodiesterase 1 (TDP1): qHTS in cells in absence of CPT | DT40 Tdp1-/- hTDP1 cells, no CPT, ATP luminescence, 48 h | 420,000 tested, 15% active | Potency, µM (titrated, usually from 46.2 µM), for the others: top-dose activity change, negative = growth inhibition, hits mostly inhibitors | AID 686978, 2013; also: potency is read from the fitted curve at half-maximal effect; % is scaled to controls: 0 for no effect and ±100 for the full control effect; nearly all actives have a fitted effect of over 55% in size
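Seeded 400 DT40-hTDP1 cells/well (vehicle DMSO, no 20 nM CPT); pinned compounds; ≥48 hr at 37 °C; CellTiter-Glo luminescence as viability measure.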
DRD3 agonist = D3 dopamine receptor (human) agonism; 410,000 tested, 0.58% active; max activation, %; D3R DiscoveRx beta-arrestin cells, luminescence, 90 min; P35462; in the data active = max activation above about 30%; also: 0% is about no effect
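Agonist-mode cell screen: cells plated at 1500/well and incubated overnight at 37 °C, then exposed to library compounds for 90 min at 37 °C. Detection reagent was added for 30–60 min at room temperature, and luminescence was read.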
DT40 TDP1 CPT = growth inhibition of DT40 Tdp1-/-;hTDP1 cells with camptothecin (screen for TDP1 inhibitors); chicken DT40 Tdp1-/-;hTDP1 cells + 20 nM CPT, ATP luminescence, 48 h; Potency, µM (highest dose often 46.2 µM), without a hit: at the highest dose activity change, negative = growth inhibition, actives largely listed as inhibitors; 420,000 tested, 12% active; also: potency is read from the fitted curve at half-maximal effect; % is scaled to controls: 0 for no effect and ±100 for the full control effect; nearly all actives have a fitted effect of over 55% in size
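Chicken DT40 Tdp1-/- cells complemented with human TDP1, 400 cells/well, exposed to compounds plus 20 nM camptothecin for at least 48 h at 37 C; viability read as ATP content by CellTiter-Glo luminescence.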
IL-1B inflam inh = inflammasome signaling inhibition, IL-1 beta readout | THP-1 LPS/ATP IL-1B secretion, AlphaLISA, 16 h; active compounds read low | 360,000 tested, 4.7% active | AID 743279 | activity change, % at 57.5 µM; in the data active = activity change below about -50%; inconclusive = mostly about -30% to -49%; also: % is scaled to controls: 0 for no effect and ±100 for the full control effect
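THP-1 cells pretreated 1 hr with compounds (up to 57.5 uM final), then stimulated with LPS (250 ng/mL final) plus ATP (1.25 mM final); secreted IL-1B measured by AlphaLISA after 16 hr, decreased signal indicating inhibition.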
* hit, by the source's call; [ ] = dose if it differs, or a comment. Compounds with a hit are over-represented: about 21% of the library has one in this group of screens. Unless noted, calls follow the shape of the dose curve; as a rule, active = well fitted inhibition curve with a large enough effect; inconclusive = small, poorly fitted or top-dose-only effect; inactive = flat fitted curve, though single readings scatter.

`CC(C)CCNC1=CC(=O)CC(c2ccccc2)C1` (configuration not stated) gave D3 antag -5.8, ClpP mod -1.6%, TDP1 cell noCPT inconclusive, DRD3 agonist -6.7, DT40 TDP1 CPT inconclusive and IL-1B inflam inh 8.3.
CCOC(=O)c1nnn2c1nc(N1CCN(C)CC1)c1ccccc12 was read as D3 antag 15.3, ClpP mod -1.8%, TDP1 cell noCPT -9.6%, DRD3 agonist -6.0, DT40 TDP1 CPT 0.6% and IL-1B inflam inh -15.8.
Screening COc1ccc(C(=O)/C=C/C(=O)N(CC(=O)NC2CCCCC2)Cc2ccc(F)cc2)c(O)c1 returned D3 antag 3.4, TDP1 cell noCPT 4.61µM*, DRD3 agonist -4.2, DT40 TDP1 CPT 5.17µM* and IL-1B inflam inh -98.2*.
`CC(C)(CC(=O)O)CC(=O)Nc1ccc2c(c1)ncn2CCc1ccccc1` gave D3 antag 5.6, ClpP mod -0.6%, TDP1 cell noCPT 18.4%, DRD3 agonist -1.1, DT40 TDP1 CPT -17.0% and IL-1B inflam inh 62.9.
`CCOc1cc(/C=N/NC(=O)c2cccnc2)ccc1OC(=O)c1ccco1` gave D3 antag 3.6, TDP1 cell noCPT -17.6%, DRD3 agonist -4.7, DT40 TDP1 CPT -6.9% and IL-1B inflam inh -4.4.
For CC(C)N1CCC(n2nccc2NC(=O)c2ccc3c(c2)OCO3)CC1 the results were D3 antag 9.2, ClpP mod -0.5%, TDP1 cell noCPT 5.8%, DRD3 agonist 9.3, DT40 TDP1 CPT 1.6% and IL-1B inflam inh 26.1.
For COc1ccccc1Nc1nc(C)nc(N)c1S(=O)(=O)c1ccccc1 the results were ClpP mod 3.4% and DRD3 agonist -10.1.
`CCOC(=O)C1CCN(C(=O)COC(=O)CN(C)S(=O)(=O)c2ccc(NC(C)=O)cc2)CC1` gave D3 antag 6.8, ClpP mod 1.0%, TDP1 cell noCPT 4.2%, DRD3 agonist -2.0, DT40 TDP1 CPT 4.7% and IL-1B inflam inh 33.7.
CC(C)C[C@H]1CNC(=S)N1CC1CCCN1C[C@H](Cc1ccccc1)N1C[C@H](Cc2ccc(O)cc2)N(CC2CCCCCC2)C1=S (some centres not stated) was read as D3 antag -14.2, ClpP mod 0.8%, TDP1 cell noCPT inconclusive, DRD3 agonist -15.0, DT40 TDP1 CPT inconclusive and IL-1B inflam inh -67.4*.
O=C(NCc1cccs1)Nc1cccc(Cl)c1 was read as D3 antag 9.3, ClpP mod -3.5%, TDP1 cell noCPT -4.7%, DRD3 agonist 2.6, DT40 TDP1 CPT -19.5% and IL-1B inflam inh -8.1.
For COc1cc(OC)cc(-c2c(-c3cccs3)c3cc(-c4cnc(OC)nc4)ccc3n2C)c1 the results were D3 antag -10.9, ClpP mod inconclusive, TDP1 cell noCPT 14.6µM*, DRD3 agonist -7.9, DT40 TDP1 CPT inconclusive and IL-1B inflam inh 0.5.
For CC(NCC(=O)Nc1cc(S(=O)(=O)N2CCOCC2)ccc1Cl)c1ccc(Cl)cc1Cl (configuration not stated) the results were D3 antag 23.7, ClpP mod 1.5%, TDP1 cell noCPT 23.1µM*, DRD3 agonist 2.2, DT40 TDP1 CPT inconclusive and IL-1B inflam inh -52.2*.
`CCCN=C1N(C)C[C@@H]2[C@@H]3C(=O)N(Cc4ccccc4)C(=O)[C@@H]3[C@](Cc3ccccc3)(C(=O)OC)N12` gave D3 antag 0.0, ClpP mod 2.8%, TDP1 cell noCPT -9.7%, DRD3 agonist 3.1, DT40 TDP1 CPT -0.7% and IL-1B inflam inh 0.0.
Cc1ccc(Cl)cc1NC(=O)c1oc2ccc(S(=O)(=O)N3CCC4(CC3)OCCO4)cc2c1C was read as ClpP mod 3.8%, TDP1 cell noCPT -14.7%, DRD3 agonist 4.7 and DT40 TDP1 CPT -24.5%.
For COc1ccc(OCCNc2cc(N3CCOCC3)ccc2[N+](=O)[O-])cc1 the results were D3 antag inconclusive, ClpP mod 1.2%, TDP1 cell noCPT inconclusive, DRD3 agonist -0.1, DT40 TDP1 CPT inconclusive and IL-1B inflam inh -16.9.
c1ccc(OCCNc2ccn3nc(-c4ccco4)cc3n2)cc1 was read as D3 antag 23.4, ClpP mod 5.2%, TDP1 cell noCPT inconclusive, DRD3 agonist 4.7, DT40 TDP1 CPT inconclusive and IL-1B inflam inh -15.8.
For O=C(/C(Br)=C/Nc1cc(Cl)ccc1Cl)C(F)(F)F the results were D3 antag 0.2, ClpP mod 1.0%, TDP1 cell noCPT 14.6µM*, DRD3 agonist -3.8, DT40 TDP1 CPT 20.6µM* and IL-1B inflam inh 0.0.
For COc1ccc(CCNC(=O)c2cc(-c3ccc(C)cc3O)n[nH]2)cc1OC the results were D3 antag 24.6, ClpP mod 46.6%, TDP1 cell noCPT 20.6µM*, DRD3 agonist -12.5, DT40 TDP1 CPT inconclusive and IL-1B inflam inh 9.6.
Screening Cc1ccccc1C(=O)Nc1ccnn1C1CCN(C2CCSCC2)CC1 returned D3 antag -10.6, ClpP mod 1.2%, TDP1 cell noCPT -12.1%, DRD3 agonist 3.6, DT40 TDP1 CPT -10.5% and IL-1B inflam inh inactive.
`CN1C2Cc3c(n(C)c4ccccc34)C1CC=C2CO` (configuration not stated) gave D3 antag -6.8, ClpP mod inconclusive, TDP1 cell noCPT 2.8%, DRD3 agonist 0.8, DT40 TDP1 CPT -1.3% and IL-1B inflam inh 38.1.
For CCOC(=O)[C@H]1[C@H]2COc3ccc(Cl)cc3[C@@H]2N2C(=O)CN(Cc3ccc(OC)cc3)C(=O)[C@@]12C the results were D3 antag -15.3, ClpP mod 0.0%, TDP1 cell noCPT 18.4µM*, DRD3 agonist -0.8, DT40 TDP1 CPT inconclusive and IL-1B inflam inh -11.4.
CCN(CC)c1nn2c(=O)c(C(=O)NCCc3cccc(C)c3)cnc2s1 was read as ClpP mod 11.2µM*, TDP1 cell noCPT inconclusive, DRD3 agonist -5.2 and DT40 TDP1 CPT inconclusive.
Screening C/C(=N\NS(=O)(=O)c1ccc(Cl)c([N+](=O)[O-])c1)c1ccc(C)o1 returned D3 antag -70.4*, ClpP mod -0.4%, TDP1 cell noCPT -5.0%, DRD3 agonist 7.5, DT40 TDP1 CPT -5.8% and IL-1B inflam inh -2.5.
